# Bioassay records from PubChem BioAssay.
# In the library only some 2.4% were active in any assay of this set; here they are far more common.
# Mcl1-Bid inh – disrupts binding of human Mcl-1 to Bid peptide; Q07820; TR-FRET Mcl-1/Bid-Dy647 peptide binding, 1536-well; inhibition, % at 21.7 µM; 220,000 tested, 0.97% active; AID 1021;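 active = compounds that cut the binding signal by more than half at the single screening dose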;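 note: His-tagged Mcl-1 with europium anti-His antibody binding Bid BH3 peptide; 0% = Mcl-1 plus peptide wells and 100% = peptide-only wells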
# Target sequence (Q07820 whole entry, looked up): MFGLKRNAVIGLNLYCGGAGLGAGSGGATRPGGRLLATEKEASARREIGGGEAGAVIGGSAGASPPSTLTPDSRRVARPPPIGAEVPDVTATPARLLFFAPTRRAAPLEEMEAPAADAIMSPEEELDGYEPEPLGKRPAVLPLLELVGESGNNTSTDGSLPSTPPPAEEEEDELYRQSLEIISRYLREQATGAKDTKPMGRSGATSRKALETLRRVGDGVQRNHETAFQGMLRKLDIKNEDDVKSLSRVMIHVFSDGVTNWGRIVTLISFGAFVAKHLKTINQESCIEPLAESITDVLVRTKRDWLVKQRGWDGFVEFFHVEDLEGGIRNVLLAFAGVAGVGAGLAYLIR
# Mcl1-Noxa inh – Mcl-1/Noxa interaction inhibition; Q07820; TR-FRET Mcl-1/Noxa peptide binding, 2 h; inhibition, % at 21.7 µM; 220,000 tested, 1.5% active;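 active = compounds that cut the protein-peptide binding signal by more than 50% relative to plate controls in a single-dose test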;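 note: His-tagged Mcl-1 with rhodamine Noxa BH3 peptide and terbium anti-His antibody; 0% = Mcl-1 plus Noxa peptide wells and 100% = peptide-only wells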
# TNF necrop inh – blocks TNF-alpha induced death of Jurkat FADD-/- cells; 220,000 tested, 0.068% active; Jurkat FADD-/- TNF necroptosis rescue, ATP luminescence, 24 h; 0 = TNF only, 100 = no-TNF cells; activation (protection from cell death), % at 10 µM;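 active = activation, meaning protection from cell death, of at least 50% relative to plate controls; inactive = activation below 50%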;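 note: necroptosis triggered by 40 ng/mL TNF-alpha added together with compound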
# Mcl-1 Bim block – inhibitors of Bim-Mcl-1 interaction, human. Bead-based flow cytometry, Bim peptide-Mcl-1 binding. inhibition, % at 10 µM. 190,000 tested, 0.1% active. AID 1009; in the data active = inhibition above about 40%;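 note: 0% = no compound tracer wells and 100% = peptide blocker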
# L929 necroptosis – blocks zVAD induced death of L929 cells | L929 zVAD necroptosis rescue, ATP luminescence, 24 h; with zVAD 60 µM | viability rescue, % at 10 µM | 220,000 tested, 0.38% active | AID 1377;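 active = activation, scaled between plate controls, above about 75%, limit read from the data; inactive = activation under that limit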;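 note: 0% = zVAD with DMSO and 100% = DMSO alone without zVAD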
# MCL1 BIM primary – disrupts human MCL1 binding to BIM-BH3 peptide; Q07820; GST-MCL1 / FITC-Bim-BH3 fluorescence polarization; inhibition, % at 10.9 µM; 320,000 tested, 0.68% active;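 active = inhibition above the mean inhibition of all tested compounds plus 3 SD, set per campaign, cut at about 40% in these data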;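 note: 0% = DMSO wells and 100% = unlabeled Bim-BH3 peptide control; higher means more loss of mP so more displacement of Bim peptide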
# Numbers without * were called inactive; · = no result shown.
SMILES,Mcl1-Bid inh,Mcl1-Noxa inh,TNF necrop inh,Mcl-1 Bim block,L929 necroptosis,MCL1 BIM primary
Cc1ccc(S(=O)(=O)N(C)CC(=O)O/N=C(\N)c2ccc([N+](=O)[O-])cc2)cc1,0.5,-4.5,3.1,-3.0,0.8,4.8
Oc1cccc(Nc2nc(O)c(/C=C3\C=Nc4ccccc43)s2)c1,-55.1,62.3*,4.3,·,35.9,-106.6
Cc1ccc2c(c1)c(C1=NC(=S)NC1=O)c(O)n2C,26.3,54.9*,-1.1,0.0,74.8,2.3
CCOc1ccc(-n2c(SCC(=O)Nc3ccc(Br)cc3)nc3n[nH]c(C)c3c2=N)cc1,57.9*,50.7*,-1.7,-1.0,1.1,9.6
CCc1nnc(NS(=O)(=O)c2ccc(NC(=S)NC(=O)/C=C/c3ccc(F)cc3)cc2)s1,-30.7,61.2*,2.9,-5.0,-0.9,12.0
Clc1nc(Cl)nc(N(c2ccccc2)c2ccccc2)n1,50.7*,34.6,0.9,-1.0,0.2,11.8
CN(CC(=O)Nc1ccc(C#N)cc1)Cc1ccc(Cl)c(Cl)c1,-2.7,12.3,0.8,-1.0,0.0,0.6
c1ccc(OCC2CCNCC2)nc1,·,·,·,·,·,-13.3
CC(C)CNC(=O)C1Nc2ccccc2C2C=CCC12 (stereo not given),·,·,·,·,·,30.5
Fc1cccc(NC(=S)NNc2c3ccccc3nc3ccccc23)c1,-18.9,80.3*,-1.7,1.0,-2.4,·
C=C(C)Cn1c(Sc2nnc(C)s2)nc2c1c(=O)[nH]c(=O)n2C,89.1*,-16.6,-3.5,0.0,0.5,1.4
CCC(=O)N(CC)c1nc(-c2ccc(OC)cc2)cs1,53.6*,-2.7,-3.2,-4.0,-0.2,-1.8
COC(=O)c1c(C(=O)OC)c2ccccn2c1C(=O)c1ccc([N+](=O)[O-])cc1,·,·,·,·,·,3.6
O=C(Nc1ccc(Cl)cc1)c1ccco1,·,·,·,·,·,10.8
O=C(c1ccc(Br)cc1)N1CCN(Cc2ccccc2)CC1,·,·,·,·,·,0.7
O=[N+]([O-])c1cc([N+](=O)[O-])c2c(=Nc3ccccc3)n(-c3ccccc3)n(O)c2c1,-28.4,62.5*,-7.4,11.0,0.4,7.9
C[N+](C)(C)c1ccc(/C=N/Nc2nc(Cl)c(C#N)c(Cl)c2Cl)cc1,90.8*,36.9,0.1,-4.0,-0.4,-9.2
COc1cccc(OCC(O)CNC(=O)c2oc3ccc(C)cc3c2C)c1 (stereo not given),·,·,·,·,·,-6.6
Cc1ccc(-c2nc3ccccc3c(=O)o2)cc1,·,·,·,·,·,-8.3
COc1cc(/C=C2/SC(N)=NC2=O)ccc1Oc1ccc([N+](=O)[O-])cc1[N+](=O)[O-],67.3*,60.3*,3.3,-4.0,4.5,5.4
CSc1ccc(Cc2ccc(Cl)cc2Cl)nn1,-15.4,10.7,62.5*,-2.0,7.7,4.5
CN(CC(=O)O/N=C(\N)c1ccc([N+](=O)[O-])cc1)S(=O)(=O)c1ccccc1,11.5,83.1*,0.6,95.0*,0.5,0.9
Cc1cccc(CS(=O)(=O)Cc2ccc(C(=O)O)o2)c1,-2.1,56.4*,0.0,-5.0,0.4,4.0
O=C(CSc1nnc2ccccn12)c1ccc(Cl)cc1,-9.9,8.8,-0.1,0.0,-0.3,-2.4
CCCCn1c(=NC(=O)c2cccnc2)c(C#N)cc2c(=O)n3cccc(C)c3nc21,-28.1,12.8,-5.8,-6.0,-0.2,47.9*
SMILES,Mcl1-Bid inh,Mcl1-Noxa inh,TNF necrop inh,Mcl-1 Bim block,L929 necroptosis,MCL1 BIM primary
O=C1N=c2ccccc2=C1c1[nH]c(=S)[nH]c1O,-24.0,65.5*,-7.6,-4.0,7.0,15.8
CCOc1ccc(N2C(=O)CC(/C=C3/N(C)c4ccccc4C3(C)C)C2=O)cc1 (stereo not given),-27.3,2.3,-2.1,-2.0,0.4,-41.3
CCOC(=O)c1c(-c2ccc(C)cc2)csc1NC(=O)/C(C#N)=C/c1ccc(O)c(OC)c1,27.9,89.9*,1.8,-6.0,0.0,·
COc1ccc(/C=N/n2c(N)nc(-c3ccccc3)c2-c2ccccc2)cc1,56.5*,48.3,-10.1,-3.0,0.0,0.3
COc1cc(=O)[nH]c(SCC(=O)Nc2nc3c(s2)CCCC3)n1,·,·,·,·,·,6.2
N#CC(Sc1ccccn1)c1ccc(Cl)cc1 (stereo not given),-21.1,9.5,-1.7,0.0,-0.3,-7.8
O=C1Nc2ccc(Br)cc2/C1=C/C(=O)c1ccc2c(c1)OCO2,71.7*,104.6*,-25.3,·,4.3,-8.3
CCc1ccc[n+](-c2[nH]c(=O)sc2/C=N/N=C(\N)[O-])c1,-29.4,12.7,-0.7,·,-0.1,-0.2
CC(C)(C)c1ccc(NC(=O)c2cc[n+]([O-])cc2)cc1,·,·,·,·,·,-3.3
CCCCN(CC)CCNc1c(N2CCN(C(=O)OCC)CC2)c(=O)c1=O,-47.7,75.2*,0.4,-2.0,0.8,1.8
COc1cc(/C=C2\SC(=Nc3ccc(O)cc3)NC2=O)cc(OC)c1O,-30.8,61.7*,-0.8,0.0,5.6,21.4
Oc1c(/C=N/c2ccccn2)sc2ccccc12,48.6,76.1*,-17.8,·,0.0,-42.2
COc1cc(/C=C2\C(=N)N3N=CSC3=NC2=O)cc(Br)c1OC(=O)c1ccco1,-40.1,28.7,0.1,-3.0,0.8,2.6
O=C(COc1ccccc1F)Nc1ccc2[nH]c(=O)[nH]c2c1,·,·,·,·,·,-2.8
O=C(COC(=O)C1CC(=O)N(Cc2ccccc2)C1)c1ccc(Br)cc1 (stereo not given),-26.3,11.4,1.6,-8.0,1.0,-1.2
CC(COc1ccccc1)N(CCCl)Cc1ccccc1 (stereo not given),54.8*,34.2,-9.6,-1.0,1.4,2.0
Cc1ccc(C(C)NC(=O)c2ccc3c(c2)OCO3)cc1C (stereo not given),·,·,·,·,·,-2.5
CCO[C@H]1OC(C(=O)N2CCN(Cc3ccccc3)CC2)=C[C@@H](C)[C@@H]1CCCO,-3.9,-11.6,0.4,1.0,-0.2,2.6
COc1ccc(NC(=O)Cn2nnc(-c3ccccc3NC(=O)c3ccco3)n2)cc1,66.3*,-39.9,-6.7,0.0,41.2,4.0
CCOC(=O)[C@H]1[C@H]2COc3ccccc3[C@@H]2N2C(=O)c3ccccc3NC(=O)[C@@]12C,·,·,·,·,·,-1.9
CC(C)(C)c1cc(C(=O)O)n(Cc2ccc(Cl)cc2Cl)n1,-3.3,8.6,-0.2,·,2.8,0.7
COc1ccc(NC(=O)CSc2nc3scc(C)c3c(=O)[nH]2)cc1,·,·,·,·,·,5.0
CCCCN(C(=O)COc1ccc(C)cc1OC)c1c(N)n(CCC)c(=O)[nH]c1=O,-14.3,3.1,-1.3,·,0.0,-2.4
O=C(CSCc1ccccc1)NCCCN1CCOCC1,97.7*,7.0,0.9,0.0,-0.3,4.3
CCC(=O)n1nc(-c2ccc(Cl)cc2)nc1NCc1ccccc1,-15.8,15.0,-5.6,-1.0,1.0,1.9
Cn1ncc(N=Cc2c(O)ccc3ccccc23)c1C(=O)Nc1cccc(Cl)c1,54.7*,44.1,-8.4,2.0,3.5,45.8*
